# Laboratory results from PubChem BioAssay AID686970 (National Center for Advancing Translational Sciences (NCATS), 2013).
# The campaign covered roughly 360,000 compounds. About 6,000 (1.7%) were called active. Another 8% or so got no clear call; they are omitted. This is one part of a sample in which actives are shown more often than they occur. Calls come from the whole dose curve; as a rule, active = well fitted cell-killing curve with a large enough effect; inconclusive = small, poorly fitted or top-dose-only effect, or effect the other way; inactive = flat fitted curve, though single readings scatter.
# Assay: qHTS for induction of synthetic lethality in tumor cells producing 2HG: qHTS for the HT-1080-NT fibrosarcoma cell line;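 note: NT is the 2HG producing partner of a matched IDH1 knockdown line; nearly all actives have a fitted effect of over 55% in size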;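 for activity, negative = less viability: 0% = DMSO-treated cells and -100% = media-only wells without cells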
# Conditions: HT-1080-NT fibrosarcoma viability, CellTiter-Glo ATP luminescence, 48 h; series mostly up to 46.1 µM; activity, negative = less viability: at the top concentration
# Outline: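 Viability by CellTiter-Glo luminescence after 48 h compound exposure at 37C of HT-1080-NT cells (750/well, RPMI, 5% FBS). % activity scaled between DMSO wells and medium-only wells, then curve-fitted and categorized by curve class.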
# Potency is the fitted concentration of half-maximal effect.
Structure (SMILES),"activity, negative = less viability",Potency
Cc1ccnc(SC2CC(=O)N(c3ccccc3)C2=O)n1 (stereo unspecified),-0.41% (inactive),
C[C@@H]1CN([C@@H](C)CO)C(=O)CCCn2nncc2CO[C@H]1CN(C)Cc1ccc(C(F)(F)F)cc1,17.2% (inactive),
CCCS(=O)(=O)NC(=O)C1(C)CCCN(C(=O)c2ccnc(Cl)c2)C1 (stereo unspecified),22.2% (inactive),
COc1ccc(OCC(O)CN(C)C(=O)C(C)Oc2ccccc2)cc1 (stereo unspecified),-4.49% (inactive),
COc1cc2ccc(C(C)=O)c(O)c2cc1OC,-1.62% (inactive),
CN(C)c1cccc(NC(=O)c2ccc(-c3ccc(F)c(F)c3)c3ccoc23)c1,7.38% (inactive),
COc1ccc(Cl)cc1NC(=O)C1CC(=O)N(c2ccc(F)cc2)C1 (stereo unspecified),-2.72% (inactive),
COc1ccc(NC(=O)c2nc(-n3nc(C)cc3C)ccc2Cl)cc1Cl,1.16% (inactive),
COC(=O)c1ccc2nc(-c3cccc(Br)c3)c(Cc3ccc(OC)cc3C)n2c1,-1.34% (inactive),
COc1cc(OC)cc(C(=O)N[C@H](C(=O)NNC(=O)c2ccc(Br)cc2)C(C)C)c1,-0.305% (inactive),
Cc1ccc(-c2nc3c(C)cc(Br)cn3c2Cc2ccccc2)cc1,17.6% (inactive),
COC(=O)[C@]12CCCCC=C1N(Cc1ccc3c(c1)OCO3)C(=O)[C@H](CC(=O)NCc1cccs1)C2,-16.6% (inactive),
CCOC1=C2[C@H]([C@H]3C(=O)N(c4ccccc4)C(=O)[C@H]3C1)[C@@H](c1ccccc1)N(S(=O)(=O)c1ccc(C)cc1)[C@H]2c1ccccc1,24.4% (inactive),
COc1ccc(C(=O)NCC2CCCO2)cc1S(=O)(=O)NCc1ccc(Cl)cc1 (stereo unspecified),0.0669% (inactive),
N#Cc1ccc(C(C(=O)NCc2ccccc2)n2c(=O)c(-c3ccco3)nc3ccccc32)cc1 (stereo unspecified),-3.23% (inactive),
Cc1cccc(C)c1-n1nnnc1C(CCc1ccccc1)N1CCN(C/C=C/c2ccccc2)CC1 (stereo unspecified),,inactive
CC(=O)NC(c1cccc(F)c1)c1nc(-c2cccc(F)c2)cs1 (stereo unspecified),1.42% (inactive),
O=C(NCc1ccc(Cl)cc1)C1CCN(S(=O)(=O)c2cccs2)CC1,0.206% (inactive),
Cc1cccc(C(=O)C(O)(c2ccccc2)C2CCCCC2=O)c1 (stereo unspecified),-18.7% (inactive),
COc1ccc(C(=O)OCC(=O)NCCCc2ccccc2)cc1OC,5.07% (inactive),
O=C(CSc1nc(Nc2ccccc2)nc(N2CCOCC2)n1)Nc1cc(Cl)ccc1O,,16.4 µM (active)
CCCNC(=O)C1(C)CCN(Cc2csc(-c3ccc(Cl)cc3)n2)C1 (stereo unspecified),-20.6% (inactive),
O=c1c([N+](=O)[O-])cccn1Cc1ccc(F)cc1Cl,,14.6 µM (active)
Clc1ccccc1Nc1nc(NCc2cccs2)nc2ccsc12,6.31% (inactive),
CCOC(=O)/C(=N\Nc1ccccc1Cl)N(C)C1CCS(=O)(=O)C1 (stereo unspecified),7.09% (inactive),
CC1(C(=O)NS(=O)(=O)c2cccc(F)c2)CCN1C(=O)Cc1ccc(Cl)cc1Cl (stereo unspecified),8.06% (inactive),

Structure (SMILES),"activity, negative = less viability",Potency
O=C(Nc1cccc(-c2cccc(Cl)c2)c1)C1CCN(C2CCC2)CC1,,25.9 µM (active)
CC(=O)Nc1ccc(Nc2c([N+](=O)[O-])cc(S(C)(=O)=O)cc2[N+](=O)[O-])cc1,-24.2% (inactive),
COc1ccc(CC(N)c2csc(NC(=O)NC(c3ccccc3)c3ccccc3)n2)cc1 (stereo unspecified),,23.1 µM (active)
COc1ccc(-c2ccc3[nH]c4c(c3c2)CCN2C[C@H]3[C@H](C)ON(C)[C@H]3C[C@@H]42)cc1,-28.4% (inactive),
COCCCN1C(=O)C(CC(=O)NCc2cccs2)CC(C(=O)N2CCOCC2)=C1C (stereo unspecified),13.1% (inactive),
COc1ncnc2c1ncn2CCCNCCN1CCOCC1,17.1% (inactive),
Oc1cc2c(cc1O)CN(C(=S)NCCc1ccc(Cl)cc1)CCC2,,31.6 µM (active)
CCOc1ccccc1NC(=O)Cn1nnc(C(=O)NCc2cccs2)c1N,,0.461 µM (active)
CCOC(=O)N1CCN(S(=O)(=O)c2ccc(C(=O)Nc3ccc(F)cc3F)cc2)CC1,,1.78 µM (active)
Cc1ccccc1N(C(=O)CNC(=O)c1cccs1)C(C(=O)NC1CCCC1)c1ccncc1 (stereo unspecified),12.9% (inactive),
O=C(O)C1CCCN1c1nc(Cl)ccc1[N+](=O)[O-] (stereo unspecified),2.51% (inactive),
COc1cc(C(=O)OCCCN2CCOCC2)cc(OC)c1OC,12.7% (inactive),
COc1ccc(/C=C(\C#N)c2c[nH]c3ccccc23)cc1,,0.411 µM (active)
CCNC(=O)c1ccc(OCC(=O)Nc2ccc(F)cc2)c(OC)c1,6.01% (inactive),
COc1cccc(/C=N/Nc2ccc(S(=O)(=O)Nc3ccccc3C(=O)O)cc2[N+](=O)[O-])c1O,-0.335% (inactive),
COc1ccccc1NC(=O)COC(=O)COc1ccccc1F,1.92% (inactive),
CC1(C)C2CCC1(C)C(OC(=O)c1ccc(O)cc1)C2 (stereo unspecified),17.4% (inactive),
Cc1cc(Cl)ccc1-c1nc(NCCN(C)C)nc2ccsc12,,20.6 µM (active)
CCc1nc2c(OCc3ccc(Cl)cc3Cl)cccn2c1N(C)C(=O)C(C)C,,16.4 µM (active)
COc1ccc(CS(=O)/C(Cl)=C(/Cl)C(=O)Nc2ccc(OC)nc2)cc1 (stereo unspecified),,1.3 µM (active)
COC(=O)C1(C(=O)OC)C[C@H](c2ccccc2)N(Cc2ccccc2OC)[C@@H]1c1ccccc1,-7.18% (inactive),
COC(=O)C[C@@H]1C=C[C@@H](NS(=O)(=O)c2cccc(OC)c2)[C@@H](CO)O1,12.9% (inactive),
COc1ccc(C(=O)Nc2ccccc2C(=O)N/N=C/c2ccc(O)c(OC)c2)cc1,,5.8 µM (active)
COCCNC(=O)c1cc2c(Br)ccc(Br)c2nc1N,-6.43% (inactive),
CCC(=O)NCc1cc(-c2nn(C)c(=O)c3ccccc23)ccc1OC,7.47% (inactive),
C=CCNc1nc(N)c([N+](=O)[O-])c(NC2CCCCC2)n1,0.683% (inactive),

Structure (SMILES),"activity, negative = less viability",Potency
COc1ccc2c(c1)CCCO[C@]21O[C@H](CCO)C[C@H](O)[C@H]1O,11.6% (inactive),
Cc1occc1C(=O)NNC(=S)NCC(C)C,1.03% (inactive),
CC[C@]1(O)C[C@@H]2CN(CCc3c([nH]c4ccccc34)[C@@](C(=O)OC)(c3cc4c(cc3OC)N(C)[C@H]3[C@@](O)(C(=O)OC)[C@H](OC(C)=O)[C@]5(CC)C=CCN6CC[C@]43[C@@H]65)C2)C1,,0.082 µM (active)
Cc1cc(C)c(NC(=O)c2oc3ccccc3c2COc2ccccc2)c(C)c1,-3.26% (inactive),
CC(C)C[C@@H]1COc2cc(N3CCC[C@@H]3CO)ccc2S(=O)(=O)N1,5.13% (inactive),
N#CCSc1ccccc1NC(=O)CN1C(=O)NC(CCc2ccccc2)C1=O (stereo unspecified),-11.4% (inactive),
O=C(COC(=O)c1cncc(Br)c1)Nc1ccc(S(=O)(=O)N2CCOCC2)cc1,-2.37% (inactive),
COc1cccc(CNC(=O)[C@@H]2CCCN2C(=O)[C@@H]2CCCN2C(=O)c2ccccc2)c1,10.9% (inactive),
CC1(C(=O)Nc2ccccc2Br)CCN1C(=O)CC1CC1 (stereo unspecified),1.35% (inactive),
COc1ccc(CNc2nccs2)cc1,-2.05% (inactive),
COc1cccc(C(NC(C)=O)c2nc(-c3ccccc3OC)cs2)c1 (stereo unspecified),-1.79% (inactive),
COc1ccc(Nc2ccc3ccccc3c2)cc1,-25.9% (inactive),
CCN(CCCCOC(=O)c1ccc(OC)c(OC)c1)C(C)Cc1ccc(OC)cc1 (stereo unspecified),,18.4 µM (active)
C[C@H]1CN([C@@H](C)CO)C(=O)CCCn2cc(nn2)CO[C@@H]1CN(C)S(=O)(=O)c1cccs1,3.92% (inactive),
Cc1ccc(S(=O)(=O)N2[C@@H](Cc3ccccc3)CO[C@H]2CC(=O)OCc2ccccc2)cc1,-7.46% (inactive),
Cc1cccc(C)c1NC(=O)C(Cl)C(=O)c1ccccc1 (stereo unspecified),,16.4 µM (active)
CN(C)c1ccc(Nc2c3c4c(cccc4n(C)c2=O)C(=O)c2ccccc2-3)cc1,,5.8 µM (active)
CNc1cncc(-c2cccc(C(=O)N3CCOCC3)c2)n1,4.76% (inactive),
O=C1/C(=C\c2cccnc2)CN(Cc2ccccc2)C/C1=C\c1cccnc1,,1.3 µM (active)
Cc1ccc(S(=O)(=O)N2CCC(=O)N([C@H](COCc3ccccc3)C(C)C)CC2)cc1,9.52% (inactive),
CCc1nc2ccc(C(=O)NC3CCN(Cc4ccccc4)CC3)cn2c1N(CC)CCOC,3% (inactive),
COc1ccccc1CCNS(=O)(=O)c1cn(C)nc1C,10.6% (inactive),
CN1OC[C@@H]2CN(S(=O)(=O)c3cccc(C(F)(F)F)c3)[C@H](c3ccc(-c4cc5ccccc5o4)cc3)C[C@@H]21,1.49% (inactive),
CN(C)C(CNC(=O)c1cc2ccccc2o1)c1ccccc1 (stereo unspecified),-8.25% (inactive),
COc1cc(C)c(CN2CCN(C(=O)CCC(=O)c3ccc(C)s3)CC2)cc1OC,0.481% (inactive),
O=C(c1ccc(C(F)(F)F)cc1)N1CCC(=O)N([C@H](COCc2ccccc2)Cc2ccccc2)CC1,-31.2% (inactive),

Structure (SMILES),"activity, negative = less viability",Potency
COc1ccc(NC(=O)C2Cc3c(-c4ccc5c(c4)OCO5)ccnc3O2)cn1 (stereo unspecified),,5.8 µM (active)
CCOc1ccc(NC(=O)CSc2nnc3c(n2)[nH]c2ccc(S(=O)(=O)N4CCOCC4)cc23)cc1,7.72% (inactive),
CCOc1ccc2[nH]c(=O)c(CN(Cc3nnnn3Cc3ccccc3)CC3CCCO3)cc2c1 (stereo unspecified),,6.31 µM (active)
O=S1(=O)CC(N2CCN(Cc3ccccc3F)CC2)CN1Cc1cn(Cc2ccccc2)nn1 (stereo unspecified),8.96% (inactive),
c1ccc(Cn2nnc3c(N4CCCCC4)ncnc32)cc1,0.199% (inactive),
Cc1ccc(S(=O)(=O)N[C@H]2CCC[C@@H]2O)cc1,14.8% (inactive),
CCC(C)Sc1nc2c(c(=O)[nH]c(=O)n2C)n1CC(O)COc1cccc2ccccc12 (stereo unspecified),-3.75% (inactive),
C#CCNc1ccc(C(=O)OCC)cc1,-2.27% (inactive),
Cc1ccccc1Cn1c(C)c(C(=O)NCc2cccc(C(F)(F)F)c2)sc1=O,4.34% (inactive),
CC1(C(=O)O)CCN1C(=O)/C=C/c1ccccc1 (stereo unspecified),22% (inactive),
COc1ccc(NC(=O)CN2C(=O)NC(C)(c3ccccc3)C2=O)cn1 (stereo unspecified),5.3% (inactive),
C[C@@H]1CN([C@@H](C)CO)S(=O)(=O)c2ccc(C#Cc3cccc(F)c3)cc2O[C@H]1CN(C)S(=O)(=O)c1cn(C)cn1,-24.4% (inactive),
COc1ccc(CCNC(=O)Nc2ccc3c(c2)c(=O)n(C)n3C)cc1OC,18.5% (inactive),
CN(C)c1ccc(C2N(C)C(=O)c3ccccc3N2C)cc1 (stereo unspecified),-5.29% (inactive),
CC1CCCC(C)N1C(=O)COC(=O)c1ccccc1C(=O)c1ccccc1 (stereo unspecified),10.5% (inactive),
Cc1ccc(-c2ccc(CN3C(C)C(=O)N(Cc4cn(CCC5OCCCO5)nn4)CCS3(=O)=O)cc2)cc1 (stereo unspecified),-19.9% (inactive),
COc1ccccc1NC(=O)COc1ccc(C(=O)OCC(=O)N(C(C)C)C(C)C)cc1OC,-5.95% (inactive),
CC(C)c1cc(C(=O)NC2CCCCCC2)c2ccccc2n1,-7.58% (inactive),
O=C(CC[C@H]1O[C@@H](n2ccc(=O)[nH]c2=O)[C@H](O)[C@@H]1O)N[C@H](Cc1ccccc1)C(=O)NCc1ccco1,16.7% (inactive),
CN(Cc1c(F)cccc1Cl)C(=O)COC(=O)Cn1cnc2ccccc2c1=O,1.04% (inactive),
CC(OC(=O)c1ccc(Cl)cc1O)C(=O)NCCC1=CCCCC1 (stereo unspecified),-0.249% (inactive),
Cc1ccc(SCC(=O)NC(=O)NCc2ccco2)c(C)c1,-4.84% (inactive),
N#Cc1c(-c2cccs2)nc(SCC(=O)c2ccc(Br)cc2)[nH]c1=O,-17.9% (inactive),
